Measured values reported in PubChem BioAssay (NCATS).
Inconclusive results are not listed. The source made the active and inactive calls. Calls follow the shape of the dose curve; as a rule, active = well fitted curve in the direction sought with a large enough effect; inconclusive = small, poorly fitted or top-dose-only effect, or another doubt; inactive = no such curve, though single readings can be large; an effect the other way counts as inactive or inconclusive.

Experiments:
[1] = qHTS for Inhibitors of Plasmodium falciparum (DD2) proliferation (AID 504314);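 also: parasite DNA measured by SYBR Green fluorescence after red cell lysis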
Method in brief: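 Erythrocytes infected with P. falciparum Dd2 (0.3% parasitemia, 2.5% hematocrit) exposed to compound 72 h at 37C, 5% CO2. Parasite DNA quantified by SYBR Green fluorescence after saponin/Triton lysis overnight; normalized to 0.29 uM artemisinin and DMSO.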

[2] = qHTS for Inhibitors of Plasmodium falciparum (GB4) proliferation (AID 504315); also: nearly all actives have a fitted effect of over 50% in size
Method in brief: (§1)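 Erythrocytes infected with P. falciparum line (0.3% parasitemia, 2.5% hematocrit final) incubated with compounds 72 h at 37 °C, 5% CO2; SYBR Green lysis buffer added, fluorescence read next day. Normalized to 0.29 uM artemisinin and DMSO.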

[3] = qHTS for Inhibitors of Plasmodium falciparum (7G8) proliferation (AID 504316); also: series mostly up to about 6.7 µM; nearly all actives have a fitted effect of over 65% in size
Method in brief: as §1

[4] = qHTS for Inhibitors of Plasmodium falciparum (HB3) proliferation (AID 504318); also: nearly all actives have a fitted effect of over 60% in size
Method in brief: as §1

[5] = qHTS for Inhibitors of Plasmodium falciparum (CP250) proliferation (AID 504320)
Method in brief: as §1

Measured: Potency

CCCCC1=CC2=CC(=O)C(C)(OC(=O)CC)C(=O)C2=CN1CC(C)C (stereo unspecified)
inactive: [1] | [2] | [3] | [4] | [5]

CCCCC1=CC2=CC(=O)C(C)(OC(=O)CC)C(=O)C2=CN1CCCN(CC)CC (stereo unspecified)
inactive: [1] | [2] | [3] | [5]

COC(=O)CC=C[C@@H](C)[C@H](OC)c1cc(F)ccc1Br
inactive: [1] | [2] | [3] | [5]

CCOC(=O)CN1C(=O)N[C@@H](c2cccc(C(F)(F)F)c2)[C@H](C(=O)OC)[C@H]1C
inactive: [1] | [2] | [3] | [4] | [5]

CCOC(=O)CN1C(=O)N[C@@H](c2cccc(C(F)(F)F)c2)C(C(C)=O)=C1C
inactive: [1] | [2] | [3] | [5]

CCCCC1=CC2=CC(=O)C(C)(OC(=O)CC)C(=O)C2=CN1c1ccccc1 (stereo unspecified)
inactive: [1] | [2] | [3] | [5]

COC(=O)N[C@@H](c1cccc(C)c1)C(C(C)=O)C(=O)OC (stereo partly specified)
inactive: [1] | [2] | [3] | [4] | [5]

CCN1C(=O)N(C)[C@@H](c2ccccc2)C(C(=O)OC)=C1C
inactive: [1] | [2] | [3] | [5]

CC[C@@H](C)CN1C(=O)N[C@@H](c2ccccc2)C(C(C)=O)=C1C
inactive: [1] | [2] | [3] | [4] | [5]

COC(=O)C1=C(C(=O)OC)[C@@H]2N(Cc3ccccc3)c3ccccc3[C@@]23C[C@@H](C(=O)OC)N(S(=O)(=O)c2c(C)noc2C)C3=N1
inactive: [1]

COC(=O)CCC(=O)OC1(C)C(=O)C2=CN(C(CO)CO)C(c3ccc(OC)cc3)=CC2=C(Br)C1=O (stereo unspecified)
inactive: [1] | [2] | [3] | [4] | [5]
